Experimental data reported in PubChem BioAssay AID1508600 (Functional Genomics Laboratory (NCATS/FGL), 2020).
The whole screen tested about 53,000 sequences, of which about 3,700 (7%) were called active.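 Rule for the calls: active = gene knockdowns whose robust z-score for IL-1 alpha signal is at least 2 or at most -2, so actives lie on both sides; inactive = the rest.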 The sample as a whole holds a higher share of actives than the screen did.

Assay: Components of the Cytosolic LPS Sensing Pathway: Gene Identification via Genome-wide siRNA Screen;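 note: robust z of the log signal after scaling to non-targeting control siRNA wells of the plate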
Details: RAW264.7 macrophages, IL-1a HTRF, actives lie on both sides, screened at 100 nM (by protocol), cells primed 5 h with Pam3CSK4 first
Procedure, shortened: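 IL-1a HTRF of supernatants after 24 hour LipidA transfection of Pam3CSK4-primed (5 hours) RAW264.7 cells, 48h post-siRNA transfection (100 nM). Scores: percent of plate negative-control median, then log-based robust z-score.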

z-score, inactive:
CCUUACCCAGCAAUAAAAATT against Thegl 0.379
GCUACACAUGGGAACUAACTT against 4631405J19Rik 1.51
CGACGACUAGACCUCAUCUTT against Dtx4 -0.624
GGACCCAGAUGUGACUGAGTT against Svil 0.242
GGACGGUAACAACUACAAUTT against Polg 1.63
GGCGGAAGCCAUCUAACUUTT against Arhgef4 -0.519
CGACAUUGAUAUCGUGCGCTT against Gadd45g -0.827
GGACUACUCUGCCAGAUGGTT against Fam71f1 0.0252
GCAGGAAUGCGGUAUAAACTT against Inpp5f 0.707
CCUGGCAGUAAAAGAUUGCTT against Ndst3 0.836
CCUUACAUGUUGACUACCCTT against Rnase13 0.403
GCUUUUGACACUUAUAUGATT against Ptk7 -0.299
GCUAAUCCAGGACUGUUUATT against Trim14 -1.66
GCUCACAACAUGAGAGUCATT against Atp6v0e -0.539
GGAAAGUGAAAGUUAGUUUTT against Cbx6 0.244
CCCAAGUGGUAAGAUUGGUTT against Rps3 0.123
CCGAAAUAAGGCUAGCUCATT against Rfx6 -0.282
GGAAGCUGUGCUGAAUGGUTT against Atp5l 0.387
GGAAGAAACUGGAAAGAUUTT against Ankrd23 -1.01
GUUUUUGCUAUGGCUCGUATT against H3c1 0.92
GGUAUAUAGGGCUGUGGCUTT against Pigs -0.822
GGAGAUGGUUAUGUGGGAUTT against Tgoln2 0.879
GCUAUGUCAACAGUAACAUTT against Mmel1 -0.683
GCACAGGUUCAAGUGGAACTT against Prnd -1.41
GGGUAAAGGAGAUUGUGAUTT against Ppfibp2 -0.103
GCAUCUAACUACUUGGGCCTT against Hhip 1.18
GGAAACUGUUGAAUCUUGUTT against Smad5 1.42
GGUGUUCCUAUAAAAGUAUTT against Tfb2m 0.597
CCUGUCCUGAUGGUGAAACTT against Serpinb3c 0.619
GGGAGCAGUCUUCCCUCAUTT against Cox8a -1.44
CCAUUGUAGUCAGUCAAAUTT against Pip -0.498
GGUGAACGACUCCAUGUAUTT against Nectin1 -0.448
GCUGACAAAACUGCUAAACTT against Ctnnb1 0.948
GCUUAAACCGCCUAUGUUCTT against Spcs1 0.782
GGAAGCAGAAUUGUAAAGATT against Hrk -1.09
CCCGAACCUGUUGUCUGAATT against Ttc8 -0.422
GGAUGAGAAACCAUUUAAATT against Oas1f -1.08
GGACAUGGAUCAAAGUUCATT against Zfp40 -0.645
GGAGAAAUGAAGGUAUACATT against Cert1 -1.12
GCACAAUGACGCACUUACCTT against Pik3r2 0.693
GGUAACAAACCGAAAGUAUTT against Polr3k -0.539
CGUGGAUAUCAGAAAGCAATT against Cfhr2 -0.487
GGGCAUUUUAACCAAAUGATT against Marchf11 0.544
GGCCAUCAGUAUCAGCAAATT against Hip1r 0.547
GGCCUUGAUGGUGAAGAUGTT against Vstm4 -1.79
GUGACACCUUUAUGGAGAGTT against Olfr1271 0.267
GGUAUUGAGUAUCUUAGGUTT against Atf7 -0.543
CGAUGCUAGAGAUUAAUCATT against Rdh10 -0.0597
GGAGAAGGACCAUCUAAAGTT against Cmah 0.901
GGAAGCUGGCAAGUUUAUGTT against Cfap161 -0.159
GGUAGAAUGUGUGAUACCCTT against Rogdi 0.205
GGAUUCACCUGUUAUCUUUTT against Tapbpl 0.303
GCUAACAGCAUCCUUUUUGTT against Vmn1r50 -0.843
GGUGGUGAACUGUUUGACCTT against Pnck -1.58
GCCCAACUAAGCAAUAAUATT against Fam216b 0.395
GGUACUGGAAAUCUGUAUGTT against Nlgn1 -0.332

z-score, active:
GGACAUCUACACCAUUUGGTT against Mplkip -2.11
GGUGAGAGGAAGGAAGAGATT against Pcsk7 2.54
GCAUCUACUAUCCAAGUGATT against Alox8 2
GGUGUCCACAUUAAAUUACTT against Foxb1 2.21
GCUACUCUCUAUUGGUUUUTT against Gpr45 2.45
GUCUCAAGUGGACUGUGAGTT against Klk1b4 -2.83
GGCUAACCUGAGCAAACAGTT against Plvap -2.21
GGCCAUUGGACACAGAAUCTT against Rpl35a 2.28
GGAACCAAUCUGUCUCUCCTT against Cbfb -2.07
GAGCUCCUCUGCUUUCUCUTT against Ms4a6d -2.74
GCACAGGACUGAUGCUAAGTT against Wdr91 2.92
GGCAGUUUCUUCUUCCAAATT against H1f1 2.89
